From PMC10338684

target: Helicase protein MOM1 (UniProt Q9M658); assay: mass-spectrometry hit list; affinity purification or IP with mass spectrometry
UniProt Q9M658, sequence (Q9M658 whole entry): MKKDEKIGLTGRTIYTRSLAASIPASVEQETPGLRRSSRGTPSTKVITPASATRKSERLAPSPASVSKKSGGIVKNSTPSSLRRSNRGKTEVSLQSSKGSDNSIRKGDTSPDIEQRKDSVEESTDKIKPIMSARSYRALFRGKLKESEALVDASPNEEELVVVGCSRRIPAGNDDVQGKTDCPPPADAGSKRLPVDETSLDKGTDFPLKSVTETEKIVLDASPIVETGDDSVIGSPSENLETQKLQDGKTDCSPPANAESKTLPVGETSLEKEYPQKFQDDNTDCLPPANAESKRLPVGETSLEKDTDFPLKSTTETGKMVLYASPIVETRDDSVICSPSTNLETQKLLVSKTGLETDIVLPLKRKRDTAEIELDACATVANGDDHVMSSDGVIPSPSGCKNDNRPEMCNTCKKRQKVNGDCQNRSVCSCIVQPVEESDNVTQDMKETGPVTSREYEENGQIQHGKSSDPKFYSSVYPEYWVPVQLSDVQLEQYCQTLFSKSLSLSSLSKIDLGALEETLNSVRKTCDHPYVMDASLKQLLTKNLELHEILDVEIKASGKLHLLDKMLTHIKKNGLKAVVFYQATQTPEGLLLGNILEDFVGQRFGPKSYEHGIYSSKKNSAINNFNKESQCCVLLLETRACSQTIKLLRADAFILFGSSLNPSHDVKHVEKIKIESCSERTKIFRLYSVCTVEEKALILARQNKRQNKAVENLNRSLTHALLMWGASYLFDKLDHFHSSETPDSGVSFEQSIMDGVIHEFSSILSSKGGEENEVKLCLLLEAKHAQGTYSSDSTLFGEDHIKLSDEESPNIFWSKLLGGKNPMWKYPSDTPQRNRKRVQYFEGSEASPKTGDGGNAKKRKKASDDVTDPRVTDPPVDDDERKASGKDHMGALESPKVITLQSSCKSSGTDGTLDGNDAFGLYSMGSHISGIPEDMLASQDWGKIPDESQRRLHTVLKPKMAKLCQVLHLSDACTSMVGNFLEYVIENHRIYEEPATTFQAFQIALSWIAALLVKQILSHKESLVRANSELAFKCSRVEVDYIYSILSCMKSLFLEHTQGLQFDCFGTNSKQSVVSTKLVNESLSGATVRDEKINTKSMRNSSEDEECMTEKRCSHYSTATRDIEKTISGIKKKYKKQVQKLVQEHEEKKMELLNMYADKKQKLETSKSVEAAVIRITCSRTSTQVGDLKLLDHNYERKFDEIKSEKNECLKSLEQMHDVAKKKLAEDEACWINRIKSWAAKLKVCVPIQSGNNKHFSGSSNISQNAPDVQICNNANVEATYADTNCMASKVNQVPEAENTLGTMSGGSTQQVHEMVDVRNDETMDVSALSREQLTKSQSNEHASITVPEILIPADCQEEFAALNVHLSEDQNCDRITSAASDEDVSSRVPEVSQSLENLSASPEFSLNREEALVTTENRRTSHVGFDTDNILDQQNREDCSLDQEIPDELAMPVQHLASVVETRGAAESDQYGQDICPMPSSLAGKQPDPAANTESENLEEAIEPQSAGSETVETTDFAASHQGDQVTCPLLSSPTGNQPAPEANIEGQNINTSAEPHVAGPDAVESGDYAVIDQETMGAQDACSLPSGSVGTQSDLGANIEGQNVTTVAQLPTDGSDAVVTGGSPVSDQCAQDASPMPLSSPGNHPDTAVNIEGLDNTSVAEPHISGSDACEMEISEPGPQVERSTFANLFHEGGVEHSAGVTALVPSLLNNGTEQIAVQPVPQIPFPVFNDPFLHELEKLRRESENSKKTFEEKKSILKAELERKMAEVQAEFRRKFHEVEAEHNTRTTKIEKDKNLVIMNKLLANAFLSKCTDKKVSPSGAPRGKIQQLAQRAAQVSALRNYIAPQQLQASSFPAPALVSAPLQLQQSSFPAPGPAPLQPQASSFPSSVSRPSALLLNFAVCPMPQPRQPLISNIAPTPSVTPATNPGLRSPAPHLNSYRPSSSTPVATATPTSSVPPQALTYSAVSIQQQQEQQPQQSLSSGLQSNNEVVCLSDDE

Substance	listed as a hit
Protein MICRORCHIDIA 6, Q56Y74	yes
Protein DEFECTIVE IN MERISTEM SILENCING 3, Q94A79	yes
Chromatin remodeling ATPase BRAHMA, Q6EVK6	yes
DNA-directed RNA polymerases IV and V subunit 2, Q9LK40	yes
Protein RNA-directed DNA methylation 3, F4JW79	yes
E4 SUMO-protein ligase PIAL1, A0A0A7EPL0	yes
ASI1-immunoprecipitated protein 3, Q8RXT5	yes
PHD finger-containing protein 1, B3H578	yes
DNA-directed RNA polymerase V subunit 1, Q5D869	yes
Structural maintenance of chromosomes flexible hinge domain-containing protein GMI1, F4KFS5	yes
Chromatin structure-remodeling complex protein SYD, F4IHS2	yes
E4 SUMO-protein ligase PIAL2, F4JYG0	yes
Probable inactive lysine-specific demethylase JMJ19, Q8L7T6	yes
Protein MICRORCHIDIA 1, Q84WV6	yes
Lysine-specific demethylase JMJ14, Q8GUI6	yes
